According to PubChem BioAssay (NCATS):
Inconclusive results are not listed. Active and inactive are the calls of the source. Unless noted, calls follow the shape of the dose curve; as a rule, active = well fitted curve in the direction sought with a large enough effect; inconclusive = small, poorly fitted or top-dose-only effect, or another doubt; inactive = no such curve, though single readings can be large; an effect the other way counts as inactive or inconclusive.

What was measured:
[1] = Cell Viability - LYMP2-010 (AID 981); also: nearly all actives have a fitted effect of over 55% in size; also: potency is read from the fitted curve at half-maximal effect
How it was run: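 Human lymphoblastoid LYMP2-010 cells (2500/well) were preincubated 5 hr at 37 C, then exposed to compounds for 24 hr at 37 C in complete medium. Intracellular ATP was measured by CellTiter-Glo luminescence after 30 min at room temperature; AC50 from Hill-fitted concentration-response.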

[2] = Cell Viability - LYMP2-012 (AID 982);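 also: cellular ATP by luciferase luminescence where a drop means cytotoxicity; cells exposed to compound for one day before reading; 0% = DMSO only and full loss = 92 µM tetraoctylammonium bromide; nearly all actives have a fitted effect of over 55% in size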
[3] = Cell Viability - LYMP2-014 (AID 983);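 also: plate controls were DMSO only for no effect and 92 µM tetraoctylammonium bromide for full effect; nearly all actives have a fitted effect of over 50% in size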
How it was run: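 Human lymphoblastoid cells (2500/well) were pre-incubated 5 hr at 37 C, then exposed to compounds in complete medium for 24 hr at 37 C. Intracellular ATP was read by CellTiter-Glo luminescence after 30 min at room temperature; AC50 from Hill fits.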

[4] = Cell Viability - LYMP2-016 (AID 984); also: % is scaled to controls: 0 for no effect and ±100 for the full control effect; nearly all actives have a fitted effect of over 55% in size
How it was run: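 Cytotoxicity was scored by luminescent ATP content (CellTiter-Glo) after 24 h compound exposure at 37 C of a human lymphoblastoid line at 2500 cells/well. Concentration-response data were fitted to the Hill equation for AC50.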

[5] = Cell Viability - LYMP2-018 (AID 985);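 also: compound exposure lasted 24 hr at 37 °C; plate controls were DMSO only for no effect and tetraoctylammonium bromide at 92 µM for full effect; nearly all actives have a fitted effect of over 50% in size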
How it was run: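 Human lymphoblastoid cells (2500/well) were pre-incubated 5 hr at 37 C, then exposed to compounds for 24 hr at 37 C in complete medium. Viability was read as intracellular ATP by CellTiter-Glo luminescence; AC50 values came from Hill-equation fits.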

[6] = Cell Viability - LYMP2-020 (AID 986);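 also: plate controls were DMSO only for no effect and tetraoctylammonium bromide at 92 µM for full effect; nearly all actives have a fitted effect of over 55% in size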
How it was run: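 Human lymphoblastoid cells, 2500/well, were pre-incubated 5 hr at 37 C, then exposed to compounds for 24 hr at 37 C in complete medium. Intracellular ATP was read by CellTiter-Glo luminescence, and AC50 was derived by Hill fitting of concentration-response data.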

[7] = Cell Viability - LYMP2-022 (AID 987)
How it was run: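 Human lymphoblastoid cells, 2500/well, preincubated 5 hr at 37 C, then exposed to compounds over a concentration range for 24 hr at 37 C in complete medium. Viability read as intracellular ATP by CellTiter-Glo luminescence after 30 min at room temperature; AC50 from Hill fits.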

[8] = Cell Viability - LYMP2-024 (AID 988);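 also: plate controls were DMSO only for no effect and 92 µM tetraoctylammonium bromide for full effect; nearly all actives have a fitted effect of over 60% in size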
How it was run: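 Human lymphoblastoid cells (2500/well) in complete medium were preincubated 5 hr at 37 C, then exposed to compounds for 24 hr at 37 C. Intracellular ATP was read by CellTiter-Glo luminescence; AC50 from Hill-equation fits of concentration-response data.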

[9] = Cell Viability - LYMP2-026 (AID 989); also: % is scaled to controls: 0 for no effect and ±100 for the full control effect; nearly all actives have a fitted effect of over 50% in size
How it was run: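 Human lymphoblastoid cells (2500/well) in complete medium were preincubated 5 hr at 37 C, then exposed to compounds for 24 hr at 37 C. Cellular ATP was read by CellTiter-Glo luminescence; AC50 from Hill-equation fits of concentration-response data.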

[10] = Cell Viability - LYMP1-002 - Assay at 24 hr (AID 993); also: % is scaled to controls: 0 for no effect and ±100 for the full control effect
How it was run: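 Human lymphoblastoid LYMP1-002 cells, 2500/well in complete medium, were treated with compounds for 24 h at 37 C; intracellular ATP was read by CellTiter-Glo luminescence. AC50 values came from Hill-equation fits of qHTS concentration-response data.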

[11] = Cell Viability - LYMP1-002 - Assay at 40 hr (AID 994);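 also: 0% = DMSO only and full inhibition = 92 µM tetraoctylammonium bromide; nearly all actives have a fitted effect of over 60% in size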
How it was run: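 Human lymphoblastoid cells, 2500/well in complete medium, were preincubated 5 hr at 37 C, then exposed to compounds for 40 hr at 37 C. Intracellular ATP was read by CellTiter-Glo luminescence after 30 min at room temperature; AC50 from Hill-equation fits.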

[12] = qHTS Assay for Identification of Small Molecule Inducers of Hypoxia Response (AID 2120; active = well fitted curve in the direction sought with a large enough effect in the signal ratio, with a control signal flat, not every such curve was filed as active; the % refers to the signal ratio; also: 0% is about no effect)
How it was run: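 HRE-beta-lactamase reporter in CellSensor HRE-bla ME-180 cells, 2500 cells/well in Opti-MEM with 0.5% dialyzed FBS; compounds tested as titration series, 17 h at 37 degrees C. CCF4 substrate 2.5 h at room temperature; AC50 from 460/530 nm ratio.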

[13] = molecular target: Estrogen receptor (Homo sapiens) (UniProt P03372); assay: qHTS assay for small molecule antagonists of estrogen receptor alpha signaling (AID 588513; active = well fitted curve in the direction sought with a large enough effect in the signal ratio, with a control signal flat, not every such curve was filed as active; the % refers to the signal ratio; also: % is scaled to controls: 0 for no effect and ±100 for the full control effect)
How it was run: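 Antagonist mode: inhibition of 0.5 nM 17-beta-estradiol-driven beta-lactamase reporter in HEK 293 ER-alpha-UAS-bla cells, 18 h at 37C, CCF4 readout after 2 h at RT. Normalised to estradiol and DMSO; titration fitted to Hill.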

[14] = molecular target: Estrogen receptor (Homo sapiens) (UniProt P03372); assay: qHTS assay for small molecule agonists of estrogen receptor alpha signaling (AID 588514; calls by dose curve;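 also: 0% = vehicle only and 100% = reference agonist; nearly all actives have a fitted effect of over 70% in size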)
How it was run: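 ER-alpha-UAS-bla GripTite HEK 293 cells in medium with 2% charcoal/dextran-treated FBS were treated with compound titrations at 37 C for 18 hrs; beta-lactamase reporter read by CCF4 fluorescence after 2 hrs at RT.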

[15] = qHTS Assay for Lipid Storage Modulators (AID 1519; calls by dose curve; as to activity change, negative = inhibition: % is scaled to controls: 0 for no effect and ±100 for the full control effect); conditions: Drosophila S3 cells, BODIPY lipid droplet/cell ratio, laser cytometry, cells loaded with oleic acid
How it was run: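 Cells seeded at 5,000 per well were treated with compounds over a concentration series and loaded with oleic acid (400 uM, as added). Lipid droplet fluorescence (488 nm excitation, 500-530 nm channel) was read by laser-scanning cytometry and normalized to 20 uM Triacsin C.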

[16] = molecular target: Ubiquitin carboxyl-terminal hydrolase 1 (Homo sapiens) (UniProt O94782); assay: Inhibitors of USP1/UAF1: Pilot qHTS (AID 504865);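 also: rhodamine fluorescence freed from ubiquitin-rhodamine substrate followed over time; top concentration of the series differs between compounds; % is scaled to controls: 0 for no effect and ±100 for the full control effect; nearly all actives have a fitted effect of over 35% in size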
How it was run: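 Deubiquitinase activity followed as kinetic rhodamine fluorescence release from 150 nM Ub-Rho. 1 nM USP1/UAF1 with compound, after 15 min room-temperature preincubation, in HEPES pH 7.8 buffer containing TCEP, EDTA, BSA and Tween-20.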

[17] = molecular target: DNA dC->dU-editing enzyme APOBEC-3G (Homo sapiens) (UniProt Q9HC16); assay: qHTS for inhibitors of Vif-A3G interactions: Validation (AID 588379); also: 0% is about no effect
How it was run: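 HeLa cells stably expressing Vif and A3G-eYFP, 700 cells/well, incubated overnight at 37 deg C, then exposed to compound overnight at 37 deg C. Inhibition of Vif-mediated degradation read as increased yellow fluorescence (Ex 488/Em 500-530) by laser-scanning cytometry.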

[18] = molecular target: Alpha-galactosidase A (Homo sapiens) (UniProt P06280); assay: Counterscreen for Glucocerebrosidase Inhibitors: qHTS Assay for Human alpha-Galactosidase at pH 4.5 (AID 992); also: 0% is about no effect
How it was run: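 Quantitative HTS: compounds tested from 0.7 nM up to 77 uM against 2 nM enzyme with 80 uM 4-MU alpha-D-galactopyranoside. The 20 min room-temperature reaction is stopped with 1M NaOH/1M glycine, pH 10.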

[19] = molecular target: alpha-glucosidase (Oryza sativa, rice) (UniProt Q653V4); assay: Counterscreen for Glucocerebrosidase Inhibitors: qHTS Assay for Rice alpha-Glucosidase at pH 5.0 (AID 997);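 also: 0% = full activity with enzyme and -100% = basal without enzyme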
How it was run: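 Rice alpha-glucosidase (4 nM final) with 400 uM 4-methylumbelliferyl-alpha-D-glucopyranoside in citrate buffer pH 5.0, 20 min at room temperature, stopped at pH 10; fluorescence 365/440 nm, compounds 0.7 nM–77 uM, AC50 from Hill fits.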

[20] = molecular target: ATP-dependent 6-phosphofructokinase (Trypanosoma brucei brucei) (UniProt O15648); assay: qHTS Assay to Find Inhibitors of T. brucei phosphofructokinase: hit validation (AID 492961);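 also: luminescence reports ADP formed as PFK phosphorylates fructose-6-phosphate with ATP; % is scaled to controls: 0 for no effect and ±100 for the full control effect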
How it was run: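 In this biochemical qHTS validation, titrated compounds were tested against 1.25 nM PFK with 0.1 mM ATP and 0.5 mM F6P. Percent activity came from controls lacking or containing enzyme.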

[21] = measured here: cell count channel max response
[22] = measured here: lipid channel max response

Chain of Estrogen receptor (Homo sapiens) (P03372 whole entry, looked up): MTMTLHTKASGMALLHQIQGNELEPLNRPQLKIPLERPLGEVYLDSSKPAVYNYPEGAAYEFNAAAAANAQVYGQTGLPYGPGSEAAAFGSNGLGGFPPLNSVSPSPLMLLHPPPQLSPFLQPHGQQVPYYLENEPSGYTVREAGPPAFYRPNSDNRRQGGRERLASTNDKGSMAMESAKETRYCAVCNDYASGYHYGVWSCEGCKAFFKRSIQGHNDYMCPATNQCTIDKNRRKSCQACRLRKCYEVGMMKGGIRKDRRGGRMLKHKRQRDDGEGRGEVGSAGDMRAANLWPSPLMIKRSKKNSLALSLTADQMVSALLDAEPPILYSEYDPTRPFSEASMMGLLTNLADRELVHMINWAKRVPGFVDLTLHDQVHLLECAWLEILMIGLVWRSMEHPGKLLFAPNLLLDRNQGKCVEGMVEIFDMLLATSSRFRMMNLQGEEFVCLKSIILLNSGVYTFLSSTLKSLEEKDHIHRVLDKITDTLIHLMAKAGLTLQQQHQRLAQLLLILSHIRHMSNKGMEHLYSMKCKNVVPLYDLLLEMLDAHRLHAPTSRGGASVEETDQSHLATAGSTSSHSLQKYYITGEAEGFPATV
Chain of DNA dC->dU-editing enzyme APOBEC-3G (Homo sapiens) (Q9HC16 whole entry, looked up): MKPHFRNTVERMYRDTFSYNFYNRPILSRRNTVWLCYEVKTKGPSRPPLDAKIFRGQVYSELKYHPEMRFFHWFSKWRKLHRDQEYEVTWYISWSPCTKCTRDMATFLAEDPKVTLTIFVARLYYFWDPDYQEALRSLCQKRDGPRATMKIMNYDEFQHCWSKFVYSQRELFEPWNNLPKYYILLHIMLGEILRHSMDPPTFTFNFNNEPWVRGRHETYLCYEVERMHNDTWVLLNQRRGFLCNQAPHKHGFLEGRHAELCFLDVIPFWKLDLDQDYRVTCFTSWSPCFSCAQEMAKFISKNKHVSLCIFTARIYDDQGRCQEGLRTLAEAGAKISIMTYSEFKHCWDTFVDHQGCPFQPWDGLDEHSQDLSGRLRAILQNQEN
Chain of Ubiquitin carboxyl-terminal hydrolase 1 (Homo sapiens) (O94782 whole entry, looked up): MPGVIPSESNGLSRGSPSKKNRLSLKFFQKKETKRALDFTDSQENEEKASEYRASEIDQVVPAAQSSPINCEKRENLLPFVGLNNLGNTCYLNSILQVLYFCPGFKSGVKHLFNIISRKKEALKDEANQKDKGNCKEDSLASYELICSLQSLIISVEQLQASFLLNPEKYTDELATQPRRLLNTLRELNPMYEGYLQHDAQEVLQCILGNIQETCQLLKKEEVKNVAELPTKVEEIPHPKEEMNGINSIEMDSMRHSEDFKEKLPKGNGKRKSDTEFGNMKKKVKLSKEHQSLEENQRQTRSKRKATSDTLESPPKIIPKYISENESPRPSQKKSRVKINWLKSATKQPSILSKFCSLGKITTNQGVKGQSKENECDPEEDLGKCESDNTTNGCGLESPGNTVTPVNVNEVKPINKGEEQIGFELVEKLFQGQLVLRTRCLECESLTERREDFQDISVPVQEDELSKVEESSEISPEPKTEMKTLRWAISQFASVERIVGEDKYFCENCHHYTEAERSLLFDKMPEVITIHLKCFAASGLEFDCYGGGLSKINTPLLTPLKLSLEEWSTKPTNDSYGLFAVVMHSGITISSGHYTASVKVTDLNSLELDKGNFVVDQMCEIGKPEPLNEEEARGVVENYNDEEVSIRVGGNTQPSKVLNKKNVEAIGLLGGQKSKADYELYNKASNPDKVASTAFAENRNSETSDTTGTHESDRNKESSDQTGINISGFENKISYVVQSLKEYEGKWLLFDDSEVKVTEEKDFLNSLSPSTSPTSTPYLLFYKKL
Chain of ATP-dependent 6-phosphofructokinase (Trypanosoma brucei brucei) (O15648 whole entry, looked up): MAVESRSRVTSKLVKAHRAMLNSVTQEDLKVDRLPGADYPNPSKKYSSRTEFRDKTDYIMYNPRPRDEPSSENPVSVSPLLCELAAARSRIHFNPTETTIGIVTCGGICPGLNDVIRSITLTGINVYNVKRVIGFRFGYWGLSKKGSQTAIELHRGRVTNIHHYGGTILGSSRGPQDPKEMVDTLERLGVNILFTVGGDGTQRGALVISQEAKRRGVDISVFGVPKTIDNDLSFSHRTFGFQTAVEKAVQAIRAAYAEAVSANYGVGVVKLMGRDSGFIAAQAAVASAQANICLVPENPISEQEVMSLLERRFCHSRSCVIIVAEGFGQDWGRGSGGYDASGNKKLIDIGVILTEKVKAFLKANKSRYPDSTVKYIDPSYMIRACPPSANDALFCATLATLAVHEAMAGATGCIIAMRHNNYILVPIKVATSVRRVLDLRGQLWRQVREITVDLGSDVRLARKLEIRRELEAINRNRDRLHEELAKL
Chain of Alpha-galactosidase A (Homo sapiens) (P06280 whole entry, looked up): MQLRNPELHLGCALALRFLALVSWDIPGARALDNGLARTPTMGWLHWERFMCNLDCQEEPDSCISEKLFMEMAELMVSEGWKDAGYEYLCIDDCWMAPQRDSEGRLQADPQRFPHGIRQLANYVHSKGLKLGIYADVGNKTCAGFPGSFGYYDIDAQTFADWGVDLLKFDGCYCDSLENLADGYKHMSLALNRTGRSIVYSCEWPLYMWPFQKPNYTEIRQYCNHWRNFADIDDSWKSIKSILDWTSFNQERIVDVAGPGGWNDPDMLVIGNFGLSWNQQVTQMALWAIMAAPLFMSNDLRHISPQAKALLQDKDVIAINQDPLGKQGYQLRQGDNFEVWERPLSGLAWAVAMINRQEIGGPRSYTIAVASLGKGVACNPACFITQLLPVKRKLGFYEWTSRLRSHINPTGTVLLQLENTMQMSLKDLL

CC(=O)O[C@@H]1CC(C)=C2[C@H]1[C@H](C)CC[C@H]2/C=C(\C)C(=O)O
inactive: Potency [1] | outcome [2] | outcome [3] | outcome [4] | outcome [5] | outcome [6] | outcome [7] | outcome [8] | outcome [9] | outcome [10] | outcome [11] | outcome [12] | outcome [13] | outcome [14]

Cc1ccc(N)cc1O
inactive: Potency [1] | outcome [2] | outcome [3] | outcome [4] | outcome [5] | outcome [6] | outcome [7] | outcome [8] | outcome [9] | outcome [10] | outcome [11] | outcome [12] | outcome [14]

COc1ccc2c(OC)c3ccoc3nc2c1OC
inactive: activity change, negative = inhibition ([15]; at 25.7 µM (top of the series)) -9.25% | outcome [16] | outcome [17]
-6.85%: max response [15, 22]
0.385%: max response [15, 21]

COc1ccc(C[C@H](N)C(=O)N[C@@H]2[C@H](O)[C@H](n3cnc4c(N(C)C)ncnc43)O[C@@H]2CO)cc1
inactive: outcome [16]

Nc1ccccc1N
inactive: outcome [2] | outcome [3] | outcome [4] | outcome [5] | outcome [9] | outcome [10] | outcome [12] | outcome [13]
active: Potency [1] 15.8 µM

CC(C)C(N)C(=O)OCCOCn1cnc2c(=O)[nH]c(N)nc21 (configuration not stated)
inactive: activity change, negative = inhibition ([15]; at 57.5 µM (top of the series)) 7.31% | outcome [16]
21.7%: max response [15, 22]
9.47%: max response [15, 21]

CC(=O)c1cc2c(cc1O)OC(C)(C)C=C2
-14.4%: max response [15, 21]
inactive: activity change, negative = inhibition ([15]; at 57.5 µM (top of the series)) 18.6% | outcome [16]
0.328%: max response [15, 22]

CC(=O)O[C@H]1C(=O)[C@@]2(C)[C@H]([C@H](OC(=O)c3ccccc3)[C@]3(O)C[C@H](OC(=O)[C@H](O)[C@@H](NC(=O)c4ccccc4)c4ccccc4)C(C)=C1C3(C)C)[C@]1(OC(C)=O)CO[C@@H]1C[C@@H]2O
inactive: outcome [18] | outcome [19] | outcome [20] | outcome [16] | outcome [17] | outcome [14]

Nc1nc2c(ncn2[C@@H]2O[C@H](CO)[C@@H](O)[C@H]2O)c(=O)[nH]1
-11.6%: max response [15, 21]
-14.4%: max response [15, 22]
inactive: activity change, negative = inhibition ([15]; at 57.5 µM (top of the series)) -2.55% | outcome [16] | outcome [17]

CC[C@]1(O)CC2CN(CCc3c([nH]c4ccccc34)[C@@](C(=O)OC)(c3cc4c(cc3OC)N(C)[C@H]3[C@@](O)(C(=O)OC)[C@H](OC(C)=O)[C@]5(CC)C=CCN6CC[C@]43[C@@H]65)C2)C1 (some centres not stated)
inactive: outcome [20]
